Measurements as given in PubChem BioAssay (NCI).
The panel holds about 83,000 compounds, 20% with a hit somewhere; the sample as a whole holds those more often.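 Values shown are percent growth following 48 h exposure of cells in 96-well plates to a single concentration of compound; below 10 was considered active.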 Active and inactive are the calls of the source.

Key:
Experiment in all cases: NCI-60 one-dose screen, 48 h (100 = growth as untreated, 0 = no growth, -100 = all killed)
Conditions in all cases: 10 µM unless noted
NCI-H23 lung = system: NCI-H23 lung
NCI-H226 lung = system: NCI-H226 lung
NCI-H322M lung = system: NCI-H322M lung
HOP-62 NSCLC = system: HOP-62 NSCLC
NCI-H460 lung = system: NCI-H460 lung
HOP-92 NSCLC = system: HOP-92 NSCLC
NCI-H522 lung = system: NCI-H522 lung
A549/ATCC NSCLC = system: A549/ATCC NSCLC
786-0 renal = system: 786-0 renal
COLO 205 colon = system: COLO 205 colon
DU-145 prostate = system: DU-145 prostate
K-562 leukemia = system: K-562 leukemia
MALME-3M melanoma = system: MALME-3M melanoma
MDA-MB-231 breast = system: MDA-MB-231 breast
RXF 393 renal = system: RXF 393 renal
SF-268 CNS = system: SF-268 CNS
SF-295 CNS = system: SF-295 CNS
SF-539 CNS = system: SF-539 CNS
UACC-257 melanoma = system: UACC-257 melanoma
M14 melanoma = system: M14 melanoma

Measured: growth

Cc1ccc2c(C(C[N+](=O)[O-])c3ccccc3)c(-c3ccccc3)[nH]c2c1 (stereo not given)
active: NCI-H522 lung -37.8% [9.5 µM] | COLO 205 colon 9.02% [9.5 µM] | RXF 393 renal 5.65% [9.5 µM] | SF-295 CNS 9.43% [9.5 µM] | SF-539 CNS 8.82% [9.5 µM]
inactive: NCI-H23 lung 39.4% [9.5 µM] | NCI-H226 lung 35.3% [9.5 µM] | NCI-H322M lung 41.7% [9.5 µM] | HOP-62 NSCLC 20.2% [9.5 µM] | NCI-H460 lung 12.2% [9.5 µM] | HOP-92 NSCLC 25.8% [9.5 µM] | A549/ATCC NSCLC 28.6% [9.5 µM] | 786-0 renal 30.8% [9.5 µM] | DU-145 prostate 30.3% [9.5 µM] | K-562 leukemia 10.9% [9.5 µM] | MALME-3M melanoma 44.7% [9.5 µM] | MDA-MB-231 breast 37.2% [9.5 µM] | SF-268 CNS 35.2% [9.5 µM] | UACC-257 melanoma 27.6% [9.5 µM] | M14 melanoma 22.3% [9.5 µM]

Cn1cc(C(=O)c2nc(-c3c[nH]c4ccc(Br)cc34)no2)c2cc(F)ccc21
inactive: NCI-H23 lung 84.9% | NCI-H226 lung 81.5% | NCI-H322M lung 95.7% | HOP-62 NSCLC 103% | NCI-H460 lung 97% | HOP-92 NSCLC 85.4% | NCI-H522 lung 90.5% | A549/ATCC NSCLC 104% | 786-0 renal 103% | COLO 205 colon 98.3% | DU-145 prostate 106% | K-562 leukemia 102% | MALME-3M melanoma 96.1% | MDA-MB-231 breast 89% | RXF 393 renal 109% | SF-268 CNS 99.2% | SF-295 CNS 97.6% | SF-539 CNS 99.1% | UACC-257 melanoma 99.7% | M14 melanoma 100%

COc1ccc(S(=O)(=O)N2CCN(C)CC2)cc1NC(=O)c1[nH]c(C)c2c1CCCCC2=O
inactive: NCI-H23 lung 66.9% | NCI-H226 lung 61.7% | NCI-H322M lung 59.9% | HOP-62 NSCLC 43.4% | NCI-H460 lung 73.3% | HOP-92 NSCLC 34.6% | NCI-H522 lung 50.1% | A549/ATCC NSCLC 62.3% | 786-0 renal 58.6% | COLO 205 colon 33.1% | DU-145 prostate 87.1% | K-562 leukemia 46.9% | MALME-3M melanoma 52% | MDA-MB-231 breast 51.1% | RXF 393 renal 84.3% | SF-268 CNS 82% | SF-295 CNS 54.7% | SF-539 CNS 52.5% | UACC-257 melanoma 57.9% | M14 melanoma 54.4%

CCCN1CCN(c2ccc3nc(-c4ccc5nc(-c6ccc(OCC)cc6)[nH]c5c4)[nH]c3c2)CC1
inactive: NCI-H23 lung 19.5% | NCI-H226 lung 65.1% | NCI-H322M lung 60.6% | HOP-62 NSCLC 55.7% | HOP-92 NSCLC 39.3% | 786-0 renal 16.3% | DU-145 prostate 21.2% | MDA-MB-231 breast 84.8% | SF-268 CNS 68.6% | SF-295 CNS 41.4% | SF-539 CNS 58.3% | UACC-257 melanoma 39.7%
active: NCI-H460 lung -76.8% | NCI-H522 lung -3.11% | A549/ATCC NSCLC -71.4% | COLO 205 colon -32% | K-562 leukemia -47.4% | MALME-3M melanoma 0.636% | RXF 393 renal -31.3% | M14 melanoma -27.2%

O=C(O)c1ccc(N=CC(=O)c2ccc(-c3ccccc3)cc2)cc1
inactive: NCI-H23 lung 93.6% | NCI-H226 lung 83.9% | NCI-H322M lung 105% | HOP-62 NSCLC 103% | NCI-H460 lung 104% | HOP-92 NSCLC 84.2% | NCI-H522 lung 87.2% | A549/ATCC NSCLC 92.1% | 786-0 renal 104% | COLO 205 colon 111% | DU-145 prostate 112% | K-562 leukemia 116% | MALME-3M melanoma 97.7% | MDA-MB-231 breast 101% | RXF 393 renal 118% | SF-268 CNS 109% | SF-295 CNS 104% | SF-539 CNS 104% | UACC-257 melanoma 93.1% | M14 melanoma 94.1%

C(=C\c1nccc2c1[nH]c1ccccc12)/c1ccccc1
inactive: NCI-H23 lung 34.3% | NCI-H226 lung 51.6% | NCI-H322M lung 29.9% | HOP-62 NSCLC 40.7% | HOP-92 NSCLC 45.4% | A549/ATCC NSCLC 21.4% | 786-0 renal 35.8% | K-562 leukemia 69.2% | MALME-3M melanoma 29.4% | MDA-MB-231 breast 30.7% | SF-268 CNS 41.8% | UACC-257 melanoma 37.5% | M14 melanoma 19.8%
active: NCI-H460 lung 4.91% | NCI-H522 lung 4.33% | COLO 205 colon 3.43% | DU-145 prostate 9.25% | RXF 393 renal -44.6% | SF-295 CNS -32% | SF-539 CNS 7.92%

O=C(/C=C/c1cccc(Cl)c1)c1ccc(O)c(CN2CCN(c3cc4c(cc3F)c(=O)c(C(=O)O)cn4C3CC3)CC2)c1
inactive: NCI-H23 lung 56.4% | NCI-H226 lung 62% | NCI-H322M lung 37.8% | HOP-62 NSCLC 37.2% | NCI-H460 lung 44% | HOP-92 NSCLC 21.8% | NCI-H522 lung 17.3% | A549/ATCC NSCLC 25.8% | 786-0 renal 33.6% | COLO 205 colon 136% | DU-145 prostate 34.6% | K-562 leukemia 20.4% | MALME-3M melanoma 44.1% | MDA-MB-231 breast 70.5% | RXF 393 renal 39.5% | SF-268 CNS 36.9% | SF-295 CNS 43.5% | SF-539 CNS 40.9% | UACC-257 melanoma 80.5% | M14 melanoma 43%
